The list is not random: actives were taken first. Their share in the collection is about 1.1%.
Bfl-1 A1 inh: inhibitors of the anti-apoptotic protein A1, read as caspase activation; MEF A1-2A-BIM cells, Caspase-Glo 3/7 luminescence, 3 h; percent of clofoctol response, vehicle zero; caspase activation, % (test concentration not listed); 0.066% of 330,000 active;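 active = over half of replicate activation scores above 10%, or exactly half above 10 with the replicate mean above 10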
beta cell repl: MIN6 beta-cell proliferation induction; MIN6 cells proliferation, ATPlite luminescence, 48 h; cells starved in 0.2% serum; 100% = growth in 10% serum; proliferation, % at 10 µM; 0.29% of 330,000 active; AID 2380;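 active = compounds whose signal lies at least 3.5 SD above the mean of all wells on their plate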;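 also: 0% = DMSO-treated cells in low-serum medium and 100% = 10% serum control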
APOBEC3G inh: inhibitors of human APOBEC3G DNA deaminase | Q9HC16 | 0.28% of 330,000 active | recombinant A3G, ssDNA deamination FAM/TAMRA fluorescence | inhibition, % at 20 µM;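 active = inhibition of at least 40% at 20 µM, with no more than 30% in the related APOBEC3A deaminase screen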;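 also: plate controls were DMSO wells with A3G for no effect and wells lacking A3G enzyme for full effect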
Target sequence (Q9HC16 whole entry, looked up): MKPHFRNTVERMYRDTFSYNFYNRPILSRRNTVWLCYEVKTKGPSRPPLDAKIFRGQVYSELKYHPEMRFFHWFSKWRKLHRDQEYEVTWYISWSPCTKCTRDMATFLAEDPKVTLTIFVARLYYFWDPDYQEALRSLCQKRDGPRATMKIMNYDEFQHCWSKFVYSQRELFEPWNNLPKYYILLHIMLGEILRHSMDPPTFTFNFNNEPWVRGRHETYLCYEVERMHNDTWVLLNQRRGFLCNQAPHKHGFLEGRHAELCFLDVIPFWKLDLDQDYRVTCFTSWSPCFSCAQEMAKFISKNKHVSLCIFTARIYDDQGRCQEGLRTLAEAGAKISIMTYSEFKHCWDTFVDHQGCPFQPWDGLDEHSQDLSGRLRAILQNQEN
A3A deaminase: inhibitors of human APOBEC3A DNA deaminase | recombinant A3A, FAM/TAMRA ssDNA deamination fluorescence | inhibition, % at 20 µM | 0.41% of 330,000 active | AID 493011;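 active = at least 40% inhibition at 20 µM here, with at most 30% in a related deaminase screen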;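 also: plate controls were A3A with DMSO for no effect and wells lacking A3A enzyme for full effect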
Target sequence (P31941 whole entry, looked up): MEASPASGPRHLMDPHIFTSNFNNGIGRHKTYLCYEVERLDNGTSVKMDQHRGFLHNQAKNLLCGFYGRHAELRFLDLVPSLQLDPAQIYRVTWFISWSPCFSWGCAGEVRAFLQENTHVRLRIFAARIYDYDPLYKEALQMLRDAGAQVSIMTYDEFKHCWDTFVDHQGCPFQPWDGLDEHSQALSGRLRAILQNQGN
A3A conf: APOBEC3A (human) deaminase inhibition, confirmed. shares compounds with A3A deaminase. recombinant A3A, ssDNA deaminase UDG fluorescence assay. inhibition, % at 20 µM. 63% of 1,400 active. AID 493151;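 active = inhibition reaching a set limit, 80% of the first screen's cutoff, at 20 µM in any replicate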;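 also: plate controls were DMSO wells with A3A for no effect and wells lacking A3A enzyme for full effect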
UDG ctr A3A: UDG inhibition in APOBEC3A counter-screen; shares compounds with A3A deaminase; UDG counterscreen, FAM/TAMRA uracil oligo fluorescence; inhibition, % at 20 µM; 1,000 tested, under 10 active; AID 504714; call rule not given here
Starred values were filed as active, the others as inactive; . = not tested or not shown; ! = not active in a repeat.

SMILES	Bfl-1 A1 inh	beta cell repl	APOBEC3G inh	A3A deaminase	A3A conf	UDG ctr A3A
Cc1ccc(S(=O)(=O)N2CCC(C(=O)Nc3ccc(N4CCOCC4)cc3)CC2)cc1C	.	-2	4	43*	11	.
COc1ccc2oc(C(=O)OCC(=O)Nc3ccc(NC(C)=O)cc3)c(C)c2c1	0	-1	2	47*	0	.
Cc1c(Cl)cccc1NC(=O)CNC(=O)c1ccc2c(c1)OCCO2	0	0	9	51*	41*	2
COc1ccc(CN(C(=O)c2ccco2)C2CCS(=O)(=O)C2)cc1 (stereo not drawn)	1	-2	-8	72*	-6	2
Cc1cc(Cl)c(S(=O)(=O)N2CCN(c3ccccn3)CC2)cc1OCC(=O)NC1CCCCC1	1	-5	-5	-4	.	.
CCOc1ccc(N2CC(C(=O)Nc3cccnc3)CC2=O)cc1 (stereo not drawn)	0	-2	-5	0	.	.
CSc1cccc(CN(C)C(=O)C2CCC(=O)N(CCCN3CCCC3=O)C2)c1 (stereo not drawn)	-1	6	-5	-3	.	.
CC(C)CCN1C(=O)c2ccc(C(=O)N3CCCCC3)cc2C1=O	1	2	-3	2	.	.
CCC(=O)Nc1cccc(-c2nnc(SCC(=O)NCc3ccco3)n2C)c1	0	-1	21	46*	68*	3
O=C(CSc1ccc(-c2ccncc2)nn1)N1CCCC1	0	-2	-1	2	.	.
COC(=O)c1cc(C(=O)OCC(=O)N2c3ccccc3NC(=O)C2(C)C)cc([N+](=O)[O-])c1	0	4	-6	97*	-3	-1
CCn1c(C)[n+](Cc2ccccc2)c2ccc(C(=O)OC)cc21	0	0	15	53*	71*	3
CN1CCCN(S(=O)(=O)c2ccccc2)CC1	-1	-1	17	67*	61*	-2
CCCn1c(=O)c(Br)cn(-c2ccccc2C)c1=O	0	4	12	1	.	.
O=C(NCc1ccco1)c1nc(-c2ccc(F)cc2)no1	0	-4	-9	40*	-3	-2
C[n+]1cccc(C(=O)N/N=C/c2ccc3c(c2)OCO3)c1	0	0	18	75*	69*	-1
Oc1cccc(O)c1O	0	-6	4	42*	44*	.
Cc1cc(O)c(/C=N/Nc2ccc(Cl)cc2)c(=O)o1	-1	3	32	6	.	.
CCOC(=O)C1Nc2ccc(C(=O)O)cc2C2C=CCC12 (stereo not drawn)	1	-4	27	81*	89*	1
CCc1ccccc1NC(=O)C1CCCN1C(=O)Nc1ccc(C)cc1 (stereo not drawn)	1	-2	-6	-2	.	.
Cc1ccc(C)c(NC(=O)c2cc[n+](C)cc2)c1	-1	-1	9	79*	69*	-2
O=C(CCN1C(=O)COc2ccccc21)NCc1ccco1	1	-3	-1	64*	7	5
CN1CCN(S(=O)(=O)c2cccc(C(=O)N3CCN(c4ccccc4F)CC3)c2)CC1	0	0	15	44*	45*	-3
C[n+]1ccccc1/C=N/O	1	0	3	65*!	80*	-1
O=C(CN1C(=O)c2ccccc2C1=O)OCC(=O)N1CCCCC1	3	1	-2	0	.	.
SMILES	Bfl-1 A1 inh	beta cell repl	APOBEC3G inh	A3A deaminase	A3A conf	UDG ctr A3A
COc1cc(CN2CCCCC2C(=O)Nc2ccc(Oc3ccccc3)nc2)ccc1O (stereo not drawn)	-1	-1	2	-2	.	.
CC(C[N+](C)(C)C)OC(=O)C1(c2ccccc2)CCCC1 (stereo not drawn)	0	-3	14	44*	66*	-3
Fc1ccc(Sc2ccccc2CNC2=NCCN2)cc1	0	0	18	32	.	.
CCOC(=O)c1cc2c(=O)n3cccc(C)c3nc2n(CCOC)c1=NC(C)=O	0	-1	-2	1	.	.
CCC[N+]1(CC#CC2(O)CCCCC2)CCOCC1	0	0	16	74*	82*	3
CCOC(=O)c1c(C)[nH]c(C)c1C(=O)COC(=O)c1cccc(S(=O)(=O)N(CC)CC)c1	0	2	7	0	.	.
Cc1cc(/C=C2\SC(=O)N(C)C2=O)c(C)n1-c1ccc(S(N)(=O)=O)cc1	0	-2	16	50*	63*	-1
CN(C)c1ccc(N=Nc2ccc(C(=O)O)cc2)cc1	-8	-4	25	64*	54*	1
CCOc1ccc(-n2c(SCC(=O)Nc3ccc(C(=O)O)cc3)nc3ccccc3c2=O)cc1	1	-3	-1	-4	.	.
CCN1C(=NCc2cc(OC)c(OC)c(OC)c2)N[C@@H](c2ccccc2)C(C(=O)OC)=C1C	1	-3	11	45*	68*	0
CC(C)NC(=O)CSc1ccccc1C(=O)N1CCN(S(=O)(=O)Cc2ccccc2)CC1	.	0	-9	-2	.	.
Cc1ccc(C2/C(=C(\O)c3ccc4c(c3)OCCO4)C(=O)C(=O)N2CC2CCCO2)cc1 (stereo not drawn)	1	5	-5	-3	.	.
CC(C)(C)N(NC(=O)Nc1ccc(Cl)c(Cl)c1)C(=O)c1ccccc1	0	-7	1	40*	3	.
S=c1[nH]nc(C2CCCCC2)n1/N=C/c1ccccc1	0	-1	11	1	.	.
CCN(CC)CCNC(=O)c1ccc(NC(=O)c2ccc(F)cc2F)cc1	-2	0	-2	2	.	.
CC(=O)N1c2c(cc(Br)cc2S(=O)(=O)N2CCN(c3ccccc3F)CC2)CC1C (stereo not drawn)	0	0	-7	-4	.	.
COc1cc2c(cc1OC)/C(=C/C(=O)c1ccccc1)NCC2	1	-3	-5	-7	.	.
Cc1ccc(S(=O)(=O)Cn2nnnc2C(C(C)C)N2CCC(C(N)=O)CC2)cc1 (stereo not drawn)	0	-2	-10	-4	.	.
CCOC(=O)c1[nH]c2ccc(OC)cc2c1NC(=O)CCN1CCC(C)CC1	0	-2	14	49*	22	.
CCn1c(CNC(=O)COc2ccc(C(C)C)cc2)nnc1SCC(=O)NC1CCCCC1C (stereo not drawn)	0	-2	1	3	.	.
CCN(CC)CCCNC(=O)C1CCN(c2ncnc3c2sc2cccc(F)c23)CC1	0	-1	-1	48*	2	1
CCC1CCCCN1CCCNC(=O)CS(=O)(=O)Cc1nc(-c2cccc(OC)c2)oc1C (stereo not drawn)	0	-3	0	1	.	.
Cc1[nH]c2ccccc2c1/C=C(\C#N)C(=O)NC1CC1	-1	2	4	2	.	.
CCOC(=O)C1CCCN(CC(=O)Nc2cc(C)cc(C)c2)C1 (stereo not drawn)	0	0	30	60*	29	.

Assay outcomes: PubChem, several laboratories
